# Screening results (PubChem)
# POLK inh: qHTS for Inhibitors of Polymerase Kappa; DNA polymerase kappa (Homo sapiens), Q9UBT6; purified Pol kappa, fluorescent DNA synthesis assay, 10 min; Potency, µM (top dose mostly 107 µM), for the others: top-dose activity, negative = inhibition, hits mostly inhibitors; 400,000 tested, 0.53% active; AID 588579, 2011; further: on the % scale 0 is the no-effect control and ±100 the full control effect
#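 Activity was followed as the change in fluorescence between reads at 0 and 10 min after starting the reaction with 50 nM substrate. Beforehand, 10 nM polymerase had been preincubated with compound for 15 min at room temperature.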
# POLB inh: qHTS Assay for Inhibitors of DNA Polymerase Beta; P06746; Pol beta primer extension/strand displacement, fluorescence kinetic; Potency, µM (highest dose often 114 µM), for the others: at the top dose activity change, negative = inhibition, most hits filed as inhibitors; 340,000 tested, 1.3% active; AID 485314, 2010; further: on the % scale 0 is the no-effect control and ±100 the full control effect
#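 Pol beta (10 nM) was preincubated with compound for 15 min at room temperature. The reaction was then started with 50 nM substrate and read immediately and after a further 10 min at room temperature.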
# Pol iota inh: qHTS for Inhibitors of Polymerase Iota. DNA polymerase iota (Homo sapiens), Q9UNA4. Pol iota fluorescent replication assay, 10 min. Potency, µM (titrated, usually from 115 µM), for the others: at the top dose activity, negative = inhibition, actives largely listed as inhibitors. 390,000 tested, 1% active
#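 Pol iota at 10 nM preincubated 15 min with compounds at room temperature; reaction started with fluorescent substrate, 50 nM final. Fluorescence read kinetically at 0 and 10 min; buffer-only wells as negative control.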
# FEN1 inhibitor: qHTS Assay for the Inhibitors of Human Flap endonuclease 1 (FEN1) | Potency, µM (highest dose often 114 µM), inactives show top-dose activity change, negative = inhibition, most hits filed as inhibitors | Recombinant FEN1 flap cleavage, fluorescence, 15 min | 390,000 tested, 0.35% active | P39748 | AID 588795, 2011; further: on the % scale 0 is the no-effect control and ±100 the full control effect; nearly all actives have a fitted effect of over 65% in size
#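 Potency values derive from four-parameter Hill fits of normalized qHTS data. The reaction used 10 nM FEN1 preincubated 15 min at room temperature with compound, then 50 nM DNA substrate, read at 0 and 15 min.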
# Pol eta inh: qHTS for Inhibitors of Polymerase Eta | recombinant Pol eta, fluorescent DNA replication assay | DNA polymerase eta (Homo sapiens), Q9Y253 | Potency, µM (top dose mostly 114 µM), without a hit: at the highest dose activity change, negative = inhibition, usual class: inhibitors | AID 588591, 2011 | 390,000 tested, 1.2% active; further: on the % scale 0 is the no-effect control and ±100 the full control effect
# Target sequence (Q9Y253 whole entry, looked up): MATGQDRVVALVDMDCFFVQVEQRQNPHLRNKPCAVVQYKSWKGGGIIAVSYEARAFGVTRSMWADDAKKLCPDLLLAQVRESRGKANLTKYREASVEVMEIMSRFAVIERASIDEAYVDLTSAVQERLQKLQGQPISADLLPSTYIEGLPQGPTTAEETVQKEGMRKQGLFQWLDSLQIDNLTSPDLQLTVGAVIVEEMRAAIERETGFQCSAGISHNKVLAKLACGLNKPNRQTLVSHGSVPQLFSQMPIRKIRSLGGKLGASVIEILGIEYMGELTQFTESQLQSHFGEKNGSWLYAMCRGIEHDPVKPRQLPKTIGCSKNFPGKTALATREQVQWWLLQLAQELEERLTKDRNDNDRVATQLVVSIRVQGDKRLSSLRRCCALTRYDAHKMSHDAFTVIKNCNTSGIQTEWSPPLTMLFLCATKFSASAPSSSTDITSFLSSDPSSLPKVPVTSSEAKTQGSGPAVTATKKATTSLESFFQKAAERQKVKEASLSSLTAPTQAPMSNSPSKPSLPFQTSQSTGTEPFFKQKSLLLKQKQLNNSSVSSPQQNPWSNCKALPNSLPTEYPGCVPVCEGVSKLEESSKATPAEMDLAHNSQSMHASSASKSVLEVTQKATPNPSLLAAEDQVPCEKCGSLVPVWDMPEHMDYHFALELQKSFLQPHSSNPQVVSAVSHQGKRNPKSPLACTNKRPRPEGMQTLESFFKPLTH
#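 Pol eta (10 nM) was preincubated with compounds for 15 min at room temperature, after which fluorescent replication substrate (50 nM final) was added to start the reaction. Fluorescence was read kinetically at 0 and 10 min.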
# WRN inhibitor: qHTS for Inhibitors of WRN Helicase; Bifunctional 3'-5' exonuclease/ATP-dependent helicase WRN (Homo sapiens), Q14191; AID 651768, 2012; WRN helicase unwinding, fluorescent forked duplex, kinetic; 360,000 tested, 0.46% active; Potency, µM (series often up to 114 µM), without a hit: top-dose activity change, negative = inhibition, actives largely listed as inhibitors; further: on the % scale 0 is the no-effect control and ±100 the full control effect; nearly all actives have a fitted effect of over 55% in size
#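 Fluorescence dequenching readout, ex 525 nm/em 598 nm, kinetic mode: forked duplex DNA (100 nM final) with adjacent fluorophore and quencher unwound by WRN (20 nM final) with 2 mM ATP. Compound preincubation 15 min, room temperature.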
# An asterisk follows results filed as active; ? = inconclusive; / = no result shown; ! = not confirmed by another sample; [ ] = remark or other dose. A selection: hits, their analogues and other compounds. The true share with any hit is near 2.4%. The call rests on the fitted dose curve; in most records, active means well fitted curve in the direction sought with a large enough effect; inconclusive means small, poorly fitted or top-dose-only effect, or another doubt; inactive means no such curve, though single readings can be large; an effect the other way counts as inactive or inconclusive. Potency means the concentration at half of the fitted maximal effect.
SMILES,POLK inh,POLB inh,Pol iota inh,FEN1 inhibitor,Pol eta inh,WRN inhibitor
COc1ccc(Cl)cc1NC(=O)Cn1ccn(Cc2ccc(C)cc2)c(=O)c1=O,-21%,-12%,9%,-5%,-3%,/
NCCC(O)(P(=O)(O)O)P(=O)(O)O,14%[60.1 µM],/,/,/,/,/
O=S(=O)(NCCc1nnc2ccc(SCc3cccc(Cl)c3)nn12)c1ccccc1,-4%,-25%,18%,6%,-25%,/
Cc1cc(C)cc(-n2ccn(CC(=O)Nc3ccccc3C(F)(F)F)c(=O)c2=O)c1,8%,-1%,19%,5%,-8%,/
CN(C)c1ccc(/C=C/c2cc3ccccc3cn2)cc1,?,/,-19%,?,/,/
CC(C)c1ccc(S(=O)(=O)/N=C2\C=C(NS(=O)(=O)c3ccccc3)C(=O)c3ccccc32)cc1,-20%,?,?,?,79µM*,?
CCCCCC(O)C=CC1C(O)CC(O)C1CC=CCCCC(=O)O (stereo not given),/,/,/,/,-6%,-6%
CCOC(=O)C1=C[C@@]2(CC)CCCN3CCc4c(n1c1ccccc41)C32 (stereo not given in full),-11%[60.1 µM],/,/,/,/,/
O=C(c1ccco1)N1CCN(C(=O)c2ccc(-c3ccc([N+](=O)[O-])cc3)o2)CC1,28µM*,/,18µM*,79µM*,22µM*,?
CN(C)c1ccc(CNC(=O)c2cc3ccccn3n2)cc1,-10%,2%,-13%,20%,6%,/
CCCCCCCCCCCCCCCC(=O)N[C@@H](COP(=O)(O)O)C(=O)O,27µM*!,/,/,/,/,/
CCNc1nc(NCC)n2c(SCC(=O)Nc3cccc(Cl)c3)nnc2n1,?,/,?,-4%,14µM*,-15%
COc1ccc(NC(=O)C2CCCN(S(=O)(=O)c3ccc4c(c3)CCCC(=O)N4)C2)cc1OC (stereo not given),12%,20%,15%,-4%,-8%,/
Nc1cc(C(=O)O)c(N)c2c1C(=O)c1ccccc1C2=O,?,?,20µM*,35µM*,20µM*,?
COC(=O)N/N=C/c1cc(N=Nc2ccccc2)ccc1O,1%,-1%,29%,2%,-24%,-3%
S=C(Nc1ccc(Cl)c(Cl)c1)N1CCCC1,2%,-13%,38%,5%,-8%,9%
O/N=C/c1cc(Br)ccc1OCc1ccccc1F,-2%,/,5%,?,-6%,-5%
O=C(CCS(=O)(=O)c1ccccc1)Nc1ccc2c(c1)OCO2,?,11µM*,?,2%,-8%,-6%
O=C(c1ccc2ccccc2c1)N1CCN(S(=O)(=O)/C=C/c2ccccc2)CC1,-5%,7%,16%,-5%,-17%,0%
Cc1ccc(C(=O)Nc2cccc(C(F)(F)F)c2)cc1NC(=O)c1nccn1C,-20%,40µM*,?,6%,12%,-5%
O=C(NCCNCc1ccccc1)c1ccco1,?,/,20µM*,-21%,50µM*,0%[11.6 µM]
CCNc1c(NC(=O)c2ccccc2OCC)c(=O)oc2ccccc12,0%,2%,23%,3%,-15%,/
CC1=NN(c2ccccc2)C(=O)/C1=C\c1ccc(Oc2ccc([N+](=O)[O-])cc2[N+](=O)[O-])cc1,-13%,-3%,1.8µM*,-10%,50µM*,-36%[57.1 µM]
COc1cccc2c1C(=O)c1c(O)c3c(c(O)c1C2=O)C[C@](O)(C(=O)CO)C[C@H]3O[C@@H]1C[C@H](N)[C@H](O)[C@H](C)O1,1.5µM*,/,/,/,/,/
Cc1occc1C(=O)N1CCN(c2ccc([N+](=O)[O-])cc2)CC1,-5%,40µM*,?,-3%,-1%,3%
SMILES,POLK inh,POLB inh,Pol iota inh,FEN1 inhibitor,Pol eta inh,WRN inhibitor
COc1ccc(Br)cc1C1Nc2cccc3cccc(c23)N1,-2%,79µM*,53%,-17%,-19%,-6%
COC(=O)c1ccc(C(=O)OC)c(NC(=O)N2CC3CCCN3c3ccccc32)c1 (stereo not given),-10%,19%,11%,-15%,-9%,/
Cc1ccc(C)c(NC(=O)CSc2sc3c(O)cc(=O)[nH]c3c2C#N)c1,?,?,28µM*,-22%,20µM*,-21%[57.1 µM]
COc1cc(-c2cnc3c(NC=O)cc(-c4ccc(N5CCN(C)CC5)cc4)cn23)cc(OC)c1OC,/,/,/,/,/,50µM*
CCC(=O)NC1=C(Cl)C(=O)C(NC(=O)CC)=C(Cl)C1=O,1%,11%,1.8µM*,?,?,?
COc1ccc2c3c(cccc13)N(C)N=C2C,-27%,1%,3.2µM*,-11%,?,?
c1ccc(CNc2ncncc2-c2ccc3c(c2)OCO3)cc1,6%[60.1 µM],/,/,/,/,/
N#Cc1c(-c2ccccc2)nc(SCc2ccc(Cl)cc2)[nH]c1=O,-2%,?,?,-22%,79µM*,-25%
Cc1ccc(CNC(=O)c2c[nH]n3c(=O)c(Cc4ccc(F)cc4Cl)c(C)nc23)cc1,?,50µM*,?,?,71µM*,/
CCCCCCc1c(C)c2ccc(OCC(=O)N3CCC[C@H]3C(=O)O)c(C)c2oc1=O,-30%,2%,89µM*,-14%,79µM*,-17%
O=c1[nH]c2cc(F)ccc2c2ccc(F)cc12,-23%,/,?,-4%,20µM*,-15%
O=C(NNC(=O)c1cccnc1)NC1CCCCC1,-3%,0%,-1%,-2%,-2%,3%
c1ccc(CNc2nc(-c3ccc4c(c3)OCO4)nc3ccccc23)cc1,-4%[60.1 µM],/,/,/,/,/
CCN(CC)S(=O)(=O)c1nnc(NC(=O)c2ccc(Br)cc2)s1,-4%,-9%,-10%,0%,-7%,/
COc1ccc(-c2noc(N3CCN(c4ccc(C)cc4)C(C)C3)n2)cc1OC (stereo not given),-18%,-2%,14%,-10%,-18%,/
O=C(O)/C(=C/c1ccc(Cl)c([N+](=O)[O-])c1)c1ccc(S(=O)(=O)N2CCCCC2)s1,89µM*,/,?,-4%,28µM*,-15%
Cc1ncc(C(O)c2ccc(N(C)C)cc2)n1Cc1ccccc1 (stereo not given),/,/,/,/,-2%,4%
